In the library only some 7.3% were active in any assay of this set; here they are far more common.
HCV inh: blocks hepatitis C virus | Huh7.5.1 HCVcc-Cre infection, luciferase reporter, 44 h | Potency, µM (doses to about 41.8 µM), most hits filed as inhibitors | 340,000 compounds, 3.4% hits | AID 651820
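Infectious HCVcc-Cre (~0.5 moi) was added to cells just after compound, with cells seeded 4 h earlier at 1,000 per well. Luciferase activity after 44 h culture reported infection; substrate was incubated 15 min at room temperature before reading.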
FMDV antiviral: blocks foot and mouth disease virus; FMDV antiviral cell-based qHTS; Potency, µM (titrated, usually from 57.9 µM), usual class: inhibitors; 410,000 compounds, 1.2% hits; calls by dose curve; tested in HEK293T cells; note: read-out not given here; nearly all actives have a fitted effect of over 45% in size
AmpC inh detg: AmpC beta-lactamase inhibition with detergent present; P00811; AmpC hydrolysis of nitrocefin, absorbance 480 nm, 0.01% Triton; Potency, µM (highest dose often 114 µM), usual class: inhibitors; 370,000 compounds, 0.041% hits; AID 485294; note: nearly all actives have a fitted effect of over 25% in size
Target sequence (P00811 whole entry, looked up): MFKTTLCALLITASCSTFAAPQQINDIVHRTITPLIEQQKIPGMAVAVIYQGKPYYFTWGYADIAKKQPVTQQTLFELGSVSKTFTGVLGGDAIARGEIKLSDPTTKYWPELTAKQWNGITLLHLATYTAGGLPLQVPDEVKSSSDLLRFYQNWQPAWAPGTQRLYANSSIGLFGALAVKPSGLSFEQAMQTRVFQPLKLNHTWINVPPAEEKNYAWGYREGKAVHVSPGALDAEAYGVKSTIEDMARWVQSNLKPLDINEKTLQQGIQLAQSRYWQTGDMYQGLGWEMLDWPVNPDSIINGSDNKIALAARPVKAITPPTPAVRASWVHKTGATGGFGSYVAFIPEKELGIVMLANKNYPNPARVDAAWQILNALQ
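20 mM phosphate pH 7.0 + 0.01% (detergent screen) or 0.0001% Triton X-100; 5.3 nM AmpC reagent; cpd preinc 15 min RT; nitrocefin (800 uM stock) to start; A480 q20 s × 4 min; Activity was normalised to no-enzyme and no-compound control wells.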
AmpC no deterg: AmpC beta-lactamase inhibition without detergent. P00811. Potency, µM (highest dose often 57.1 µM), most hits filed as inhibitors. AID 485341. AmpC nitrocefin hydrolysis, absorbance 480 nm, 0.0001% Triton. 330,000 compounds, 0.52% hits; note: nearly all actives have a fitted effect of over 20% in size
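AmpC (5.3 nM in the dispensed reagent) in 20 mM phosphate pH 7.0 with 0.01% (detergent screen) or 0.0001% Triton X-100 was preincubated with compounds for 15 min at room temperature. Nitrocefin was then added from an 800 uM solution, and hydrolysis was followed at 480 nm.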
HCMV antiviral: blocks human cytomegalovirus replication. HFF cells, HCMV-luciferase reporter, 72 h; stronger effect = lower value. activity change, negative = inhibition, % at 57.5 µM. 410,000 compounds, 4.5% hits. AID 1259415; in the data active = activity change below about -60%; inconclusive = no clear call, values can overlap the other calls; inactive = above about -39%
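Cell-based, HFFs, 1000 cells/well, 16 h 37C; cpds in DMSO + HCMV-luc, MOI 1 PFU/cell; 72 h 37C; OneGlo luminescence after 5 min RT; norm. to buffer vs Salinomycin 10uM.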
Hits are given with their value; 0 = inactive; ? = inconclusive; - = no result given. Unless noted, calls come from the whole dose curve; as a rule, active = well fitted curve in the direction sought with a large enough effect; inconclusive = small, poorly fitted or top-dose-only effect, or another doubt; inactive = no such curve, though single readings can be large; an effect the other way counts as inactive or inconclusive.

SMILES	HCV inh	FMDV antiviral	AmpC inh detg	AmpC no deterg	HCMV antiviral
CC(C)C(=O)Nc1ccc(NC(=O)c2ccc([N+](=O)[O-])cc2Cl)cc1	?	0	?	0	0
COc1ccc(C=C2c3ccccc3C(=O)c3ccccc32)c(OC)c1	-	-	0	0	-88
CC(C)Cn1c(SC(C)C(=O)Nc2ccc3c(c2)OCCO3)nc2ccccc2c1=O (stereo not drawn)	0	-	0	0	?
COc1ccc(C(=O)CC(=O)Nc2ccc([N+](=O)[O-])cc2)cc1	11.2µM	0	?	0	?
COc1ccc(-c2[nH]ncc2/C=C(/C#N)C(=O)NC2CCCCCC2)cc1	22.4µM	0	0	0	?
CC(C)(CNC(=O)c1sc2cc(F)ccc2c1Cl)N1CCOCC1	11µM	0	?	0	?
COc1ccc(C(=O)Nc2cccc(/C(C)=N/NC(=O)c3ccc([N+](=O)[O-])c(C)c3)c2)cc1OC	2.8µM	?	0	0	0
Cn1c(=O)oc2cc(S(=O)(=O)Nc3ccccc3O)ccc21	0	0	0	0	0
O=C(NC(c1cccnc1)C(F)(F)F)c1cc(COc2ccc3c(c2)CCCC3)on1 (stereo not drawn)	4.47µM	0	0	0	-82.4
NC1(N2SC(S)=C3CCCC=C32)CCCCC1	-	-	-	-	0
COc1ccccc1NS(=O)(=O)c1ccc(N/N=C(\C)C(C)C)c([N+](=O)[O-])c1	?	0	?	0	-61
CC1CN=C(c2ccccc2)O1 (stereo not drawn)	0	0	-	-	0
O=C(NNC(=O)c1cccc(S(=O)(=O)N2CCc3ccccc32)c1)c1ccccc1	5µM	0	0	0	?
CCN1CCN(c2ccc(S(=O)(=O)N3CCCCC3)cc2NC(=O)/C=C/c2ccc(OC)c(OC)c2)CC1	0	0	0	0	0
CCCC(=O)N1CCN(c2ccc(NC(=O)c3ccco3)cc2)CC1	3.2µM	0	0	0	0
CCn1c(C)nc2cc(-c3nc4n(n3)Cc3ccccc3-4)ccc21	0	0.794µM	0	0	-
Cc1ccc(C(=O)N2c3ccccc3N(Cc3ccccc3)C(=O)C2(C)C)cc1	11µM	-	0	0	-93
Cc1ccc(NCCC(=O)c2cccc([N+](=O)[O-])c2)c(C)c1	0	0	0	20µM	0
CCOC(=O)c1c(NC(=O)CSc2ncnc3ccccc23)sc(C(C)=O)c1C	11µM	25µM	?	0	0
CC(=O)C1C(N2CC2)CC2C3CC=C4CC(O)CCC4(C)C3CCC21C (stereo not drawn)	11.2µM	0	-	-	-75.7
CCOc1ccc(NC(=O)CN(C)C(=O)CCNC(=O)c2ccccc2Cl)cc1OCC	0	0	?	0	0
CCN1CCCC1CNC(=O)c1cc2c(C)nc3ccccc3c2o1 (stereo not drawn)	?	0	0	0	0
Cc1ccc2[nH]c(C(=O)N/N=C/c3ccccc3C(=O)O)c(-c3ccccc3)c2c1	0	0	0	0	0
O=C1/C(=C/c2ccc(O)c([N+](=O)[O-])c2)SC(=S)N1Cc1ccccc1	0	?	0	0	-61
CC(NC(=O)CN1CCN(CC(=O)Nc2ccccc2Cl)CC1)c1ccc(Br)cc1 (stereo not drawn)	?	0	0	0	0
SMILES	HCV inh	FMDV antiviral	AmpC inh detg	AmpC no deterg	HCMV antiviral
Cc1nc2ccccn2c1C(=O)N/N=C/c1ccc([N+](=O)[O-])o1	?	0	0	0	-74
Cc1cccc(NC(c2ccc(C)s2)c2ccc3ccc(C)nc3c2O)n1 (stereo not drawn)	?	?	?	0	-94.7
Cc1cc(Cl)ccc1OCC(=O)N(Cc1ccc(N(C)C)cc1)CC1CCCO1 (stereo not drawn)	-	?	0	-	0
Cc1ccccc1NC(=O)COC(=O)/C=C/c1cn(-c2ccccc2)nc1-c1cccnc1	0	0	0	0	0
CCc1ccc(CNC(=O)c2ccc(NC(=O)N3CCSc4ncccc43)cc2)cc1	-	0	0	-	?
COCc1cc(=O)[nH]c(Nc2nc3ccc(C)cc3o2)n1	?	?	0	0	-102
CCOC(=O)c1c(NC(=O)COC(=O)CC(NC(C)=O)c2ccccc2)sc(C(=O)NC)c1C (stereo not drawn)	10µM	0	0	0	0
CCOc1ccc(/C=N/NC(=O)c2cc3c(OC)cc(OC)c(OC)c3[nH]2)cc1	11.2µM	0	0	0	0
COc1ccc2oc(C(=O)NC3(C)CCS(=O)(=O)C3)c(C)c2c1 (stereo not drawn)	?	0	0	0	-101
CCOC(=O)C1=CCN(S(=O)(=O)c2ccc(Br)cc2)C1c1ccc(F)cc1 (stereo not drawn)	-	-	-	-	0
O=c1cc(N2CCCC2)c2ccccc2o1	11µM	0	0	0	0
Cc1cc(-c2ccc(C)c(S(=O)(=O)N(C)c3ccc(C)c(C)c3)c2)on1	-	39.8µM	0	-	0
CCOC(=O)c1ccc(N2CCCCC2)c(NS(=O)(=O)c2cccc(C(F)(F)F)c2)c1	0	0	0	0	-65
CCN(CC)CCNc1cc(C)nc2c1C(=O)C(=O)C=C2N1CCCCC1	?	?	0	0	-98
CC(C)n1ncc2c(C(=O)Nc3cccc(S(=O)(=O)N(C)C)c3)cc(C3CC3)nc21	?	?	0	0	0
CCNc1ccc(Br)cc(C(=O)/C=C/c2ccc3c(c2)OCO3)c1=O	0	?	?	0	0
CCC(c1nnnn1C1CCCCC1)N(Cc1ccco1)Cc1cc2ccc(OC)cc2[nH]c1=O (stereo not drawn)	3.5µM	?	0	0	?
COc1ccccc1N(Cc1ccccc1)S(=O)(=O)c1cccc(C(=O)NC2CC(C)(C)NC(C)(C)C2)c1	2.2µM	0	?	?	0
Cc1csc(NC(=O)CSCc2c(C)noc2C)n1	0	0	0	?	0
CCN(CC)S(=O)(=O)c1ccc2oc(Nc3ccccc3)nc2c1	?	0	0	0	0
COc1ccccc1CN(Cc1ccco1)c1cnc(S(C)(=O)=O)nc1C(=O)Nc1ccccc1Cl	-	0	0	-	0
O=C(NC1CCCC1)C1C(c2ccc(C(F)(F)F)cc2)=Nc2ccccc2N1C(=O)c1cccc(C(F)(F)F)c1 (stereo not drawn)	-	0	-	-	0
CC(=O)Nc1cccc(-c2ccnc3c2CC(C(=O)NCCC(F)(F)F)O3)c1 (stereo not drawn)	-	0	-	-	0
COc1ccc(OCc2cc(C(=O)NCCN3CCCC(O)C3)no2)c(Cl)c1 (stereo not drawn)	?	0	0	0	0
N=c1ccn2c(n1)O[C@H]1[C@H](O)[C@@H](CO)O[C@H]12	0	0	0	0	-96
SMILES	HCV inh	FMDV antiviral	AmpC inh detg	AmpC no deterg	HCMV antiviral
CCN1CCCC1CNC(=O)c1cnn(-c2ncc(C)c(-c3ccc(F)cc3)n2)c1C(C)C (stereo not drawn)	-	0	-	-	-
CCc1noc(C)c1C(=O)Nc1cccc(S(=O)(=O)N(C)c2ccccc2)c1	0	0	?	0	0
CC1(C(=O)NCc2ccccc2)CN(S(C)(=O)=O)CC(=O)N1Cc1cccc(F)c1 (stereo not drawn)	-	0	-	-	0
CCOC(=O)c1sc2nc(C)nc(SC(C)C(=O)N(C)c3ccccc3)c2c1C (stereo not drawn)	?	0	0	0	-64
S=C(c1ccc(-c2ccc(Br)cc2)o1)N1CCOCC1	?	0	0	0	0
CCC(=C(c1ccc(OC)cc1)c1ccc(OC)cc1)c1cn(CC(O)CN2CCN(C)CC2)c2ccccc12 (stereo not drawn)	11.2µM	0	0	0	0
CN(CC(=O)Nc1ccc(F)cc1)C(=O)C1CCCC1	0	0	0	0	0
ClC(Cl)(Cl)c1nc2ccccc2n2nncc12	13µM	?	0	0	-88
COc1cccc(C2(CC(=O)N3CCN(c4ccccn4)CC3)CC(=O)N(C3CCCC3)C2=O)c1 (stereo not drawn)	-	0	-	-	-
Cc1nnc(SCC(=O)Nc2ccc(S(=O)(=O)N3CCCCC3)cc2)s1	0	0	0	0	-65
CN(CC(=O)Nc1cccc(F)c1)CC(=O)Nc1ccccc1[N+](=O)[O-]	?	?	0	0	-87
